Screen size: about 360,000 compounds; about 6,200 (1.7%) were called active.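 How the source made its calls: active means inhibition of at least 50% at 20 µM; inactive means the rest.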 For the sample, actives were picked, then their nearest neighbours and some compounds at random.
test: Peg3 promoter-driven luciferase inhibitors, primary screen, cell-based, HeLa, luciferase luminescence (AID 588405); conditions: HeLa PEG-Prom luciferase reporter, overnight, at 20 µM, active compounds read high

Row | SMILES | inhibition
1 | CC1(C(=O)NS(=O)(=O)Cc2cccc(Cl)c2)CCN1C(=O)Cc1ccccc1 (centres undefined) | 8.1% (inactive)
2 | COc1ccc(CNC(=O)C[C@H]2C[C@H](C(=O)N3CCOCC3)[C@@]3(CCC4CCCC4)c4[nH]c5ccc(Cl)cc5c4CCN3C2=O)cc1OC | 56.1% (active)
3 | COc1ccc(C(=O)n2nc(-c3ccc(Cl)cc3)nc2N)cc1OC | 10.6% (inactive)
4 | COc1ccc(C2CC(c3cccc(OC)c3)=NN2c2ccc(S(N)(=O)=O)cc2)cc1 (centres undefined) | -21.8% (inactive)
5 | COc1ccc(-c2cc3c(c4c2ccn4C)C2CCC3C2)cn1 (centres undefined) | -6.53% (inactive)
6 | Cc1ccc(O)c(/C=N/NC(=O)COc2ccc3c(C)cc(=O)oc3c2)c1 | 66.5% (active)
7 | O=C(CN1C(=O)NC2(CCOc3ccccc32)C1=O)NCc1ccc(F)cc1 (centres undefined) | 20.2% (inactive)
8 | CN(CC1CCCO1)S(=O)(=O)c1ccc(C(=O)Nc2ccc(F)cc2)cc1 (centres undefined) | 21.5% (inactive)
9 | COc1ccc(-c2cc(C(=O)n3cnc4ccccc43)c3ccccc3n2)cc1 | -64% (inactive)
10 | COCCNc1ncnc2c1ncn2[C@H]1CN(CCN2CCOCC2)C[C@@H](CO)O1 | 0.57% (inactive)
11 | CCOC(=O)Nc1ccc2c(c1)N(C(=O)CCN1CCN(CCO)CC1)c1ccccc1CC2 | 3.85% (inactive)
12 | CC(OC(=O)CNC(=O)c1ccc(Cl)c([N+](=O)[O-])c1)C(=O)NCc1ccco1 (centres undefined) | 3.12% (inactive)
13 | Cn1c(Cc2csc(N)n2)nnc1SC/C=C/c1ccccc1 | -0.48% (inactive)
14 | O=C(Nc1nnc([C@H]2C[C@H](O)[C@@H](CO)O2)s1)c1cccc(Cl)c1 | -8.3% (inactive)
15 | CCc1nc2c(OCc3ccccc3)cccn2c1N(C)C(=O)c1ccco1 | 11.6% (inactive)
16 | CCC(C)Sc1nc2c(c(=O)[nH]c(=O)n2C)n1CC(O)COc1cccc2ccccc12 (centres undefined) | 12.2% (inactive)
17 | O=C(Nc1ccc(C(=O)N2CCOCC2)cc1)Nc1cccc(C(F)(F)F)c1 | 2.67% (inactive)
18 | COc1cccc(/C=C2\SC(=S)N(CCCC(=O)N3CCOCC3)C2=O)c1 | -13.7% (inactive)
19 | CN1OC[C@@H]2CN(C(=O)C(C)(C)C)[C@H](c3ccc(-n4ccnc4)cc3)C[C@@H]21 | -4.85% (inactive)
20 | Cc1cc(C)c2nc3nc(C)cc(C)c3c(N)c2c1 | 59.9% (active)
21 | O=C1/C(=C/c2ccc(F)cc2)SC(=S)N1CCCC(=O)N1CCCCC1CCO (centres undefined) | 58.3% (active)
22 | CCOC(=O)Nc1ccc2c(c1)N(C(=O)CN1CCN3CCCC3C1)c1ccccc1CC2 (centres undefined) | 0.5% (inactive)
23 | CC(C)(C)OC(=O)C[C@H]1C/C=C\C[C@@H](CC(=O)N[C@H](CO)Cc2ccccc2)C(=O)NC[C@@H](c2ccccc2)OC1=O | -1.52% (inactive)

Row | SMILES | inhibition
24 | O=C(/C=C/c1ccc(Cl)c([N+](=O)[O-])c1)c1cccnc1 | 105% (active)
25 | Cc1cccc(NC(=O)Cn2cc(C(=O)c3ccco3)c3ccccc32)c1 | 8.59% (inactive)
26 | O=C(Nc1cccc2ccccc12)c1[nH]c(-c2ccccc2)c2c1C(=O)N(C1CC1)C2=O | 52.8% (active)
27 | CN(C)c1ccc(C2N(C)C(=O)c3ccccc3N2C)cc1 (centres undefined) | 17.6% (inactive)
28 | CCCN1CCN(C(=O)Cn2ncc3ccccc32)CC1 | 6.83% (inactive)
29 | O=C(C1CCN(c2nnc(-n3cccc3)s2)CC1)N1CCc2ccccc2C1 | 14.8% (inactive)
30 | Cc1ccc(S(=O)(=O)N2CC[C@H]3[C@@H](C2)C(=O)C[C@@H](c2ccccc2)N3S(=O)(=O)c2ccc(C)cc2)cc1 | -19.4% (inactive)
31 | CC1(C)CCSC(/C=C/c2ccccc2)=N1 | 106% (active)
32 | CC(Nc1ccc([N+](=O)[O-])cc1[N+](=O)[O-])c1ccccc1 (centres undefined) | 31.3% (inactive)
33 | COCc1cc(=O)n2[nH]c(C)c(-c3ccccc3)c2n1 | 2.19% (inactive)
34 | CCOC(=O)CCCNC(=O)CN1C(=O)NC(CCc2ccccc2)C1=O (centres undefined) | 1.97% (inactive)
35 | CC1(C(=O)NCc2ccco2)Cc2c(-c3ccc4c(c3)OCO4)ccnc2O1 (centres undefined) | 7.44% (inactive)
36 | CC(C)(C)c1ccc(S(=O)(=O)NC(=O)C2(C)CCN2C(=O)CC2CC2)cc1 (centres undefined) | -3.67% (inactive)
37 | COCOc1cccc(CN2CCC(C)(Oc3ccc(SC)cc3)C2)c1 (centres undefined) | -1.46% (inactive)
38 | CCC(=O)c1ccc(OCC(=O)Nc2ccc(N3CCCCC3)cc2)cc1 | -13.9% (inactive)
39 | CCCN(CC(=O)NC(=O)NC1CCCCC1)CC(=O)Nc1cc(Cl)ccc1Cl | 32.9% (inactive)
40 | CN1CCN(C2Cc3ccc(Cl)cc3Sc3ccc(F)cc32)CC1 (centres undefined) | 76% (active)
41 | Fc1cccc(Cc2c(-c3ccc(Cl)cc3)nc3ccc(Cl)cn23)c1 | -75.2% (inactive)
42 | Cc1cc2oc(=O)cc(CN3CCN(S(=O)(=O)c4cccs4)CC3)c2cc1C(C)C | 51.9% (active)
43 | Cc1ccccc1NC(=S)N(CCCN1CCOCC1)Cc1cccs1 | -3.16% (inactive)
44 | CCOC(=O)c1ccn(S(=O)(=O)c2ccc(C)cc2)c1-c1ccccc1 | -0.12% (inactive)
45 | O=C1c2ccccc2C2=Nc3ccccc3SC(c3ccccc3F)C12 (centres undefined) | 50.8% (active)
46 | COC(=O)C1=C(C)N(C(C)c2ccccc2)C(=O)/C1=C\c1ccco1 (centres undefined) | 12.2% (inactive)

Row | SMILES | inhibition
47 | CC1(C(=O)NS(=O)(=O)c2cccc(F)c2)CCN1C(=O)c1cccc2ccccc12 (centres undefined) | -0.5% (inactive)
48 | CN(C)CCNC(=O)c1ccc(-c2cn3c(-c4ccc(Oc5ccccc5)cc4)cnc3cn2)cc1 | 99.7% (active)
49 | Cc1ccc2c(Cl)c(C(=O)Nc3nn[nH]n3)sc2c1 | -5.87% (inactive)
50 | CC1CC(C)CN(CCOc2cccc3ccccc23)C1 (centres undefined) | -6.14% (inactive)
51 | O=C(Nc1ccc(N2CCOCC2)cc1)c1cccc2c(-c3ccc(F)c(F)c3)coc12 | -8.12% (inactive)
52 | COc1ccc(NC(=O)N(C)C[C@@H]2OCc3cn(nn3)CCCC(=O)N([C@H](C)CO)C[C@H]2C)c(OC)c1 | -5.47% (inactive)
53 | Cc1noc(C)c1C(=O)N1CCC1(C)C(=O)NS(=O)(=O)c1ccc(C#N)cc1 (centres undefined) | -15.2% (inactive)
54 | Cc1cccc(N=Nc2c(O)[nH]c3ccc(F)cc23)c1 | -236% (inactive)
55 | O=C1Oc2ccccc2C(=O)/C1=C/c1ccccc1O | 69.8% (active)
56 | Cc1cccc(-c2cnc(C(O)c3cc(C)cc(C)c3)[nH]2)c1 (centres undefined) | 15.8% (inactive)
57 | CCN(CC)C(=O)C1=C(C)N(Cc2ccc(F)cc2)C(=O)C(CC(=O)NC2CCCC2)C1 (centres undefined) | 11% (inactive)
58 | O=C(c1ccc(F)cc1)n1c(=S)nc2ccccn21 | -101% (inactive)
59 | COc1ccc(CCNC(=O)Nc2ccc3c(c2)c(=O)n(C)n3C)cc1OC | -7.49% (inactive)
60 | COc1cc(C(=O)NNC(=O)c2ccc(S(=O)(=O)N3CCCCC3)cc2)cc(OC)c1OC | 3.84% (inactive)
61 | CCOC(=O)c1c(C)oc2cc(Sc3ccccc3)c(O)c(O)c12 | -89% (inactive)
62 | O=C(NCc1cccnc1)c1cc(C2CCCN(C(=O)CCCc3ccccc3)C2)on1 (centres undefined) | -7.2% (inactive)
63 | COc1ccc(-c2[nH]ncc2/C=N/NC(=O)c2cc(Br)ccc2O)c(OC)c1 | 5.43% (inactive)
64 | COc1ccc(C)cc1NC(=O)c1[nH]c(C)c(C(C)=O)c1C | 4.55% (inactive)
65 | C=C(C)COc1ccc(-c2ncncc2-c2ccc(OC)cc2)c(O)c1 | -25.6% (inactive)
66 | O=C(NCc1cccc(C(F)(F)F)c1)c1ccc2sc(COCCO)nc2c1 | -51.8% (inactive)
67 | CC1(c2ccccc2)NC(=O)N(CC(=O)Nc2cc(Cl)ccc2N2CCOCC2)C1=O (centres undefined) | 2.35% (inactive)
68 | O=C(NCC(=O)N1CCN(c2ccccc2F)CC1)c1cccs1 | -57% (inactive)
69 | Cn1c(CCC(=O)Nc2ccccc2F)nnc1SCC(=O)Nc1ccccc1Cl | 3.9% (inactive)

Row | SMILES | inhibition
70 | COc1ccccc1C(=O)COC(=O)COc1ccc(C#N)cc1 | 10.1% (inactive)
71 | COc1ccc(CN(C)C(=O)Cc2c[nH]c3ccccc23)c(OC)c1OC | 13.2% (inactive)
72 | NC(=O)CC[C@@H]1NC(=O)[C@H](CO)NC(=O)c2cc([N+](=O)[O-])cc(I)c2NCC[C@@H](C(N)=O)NC1=O | 4.02% (inactive)
73 | CC(C)CN(C(=O)COC(=O)c1ccc2ccccc2c1)c1c(N)n(Cc2ccccc2)c(=O)[nH]c1=O | 86.1% (active)
74 | COc1ccc(C(CCN(Cc2ccc(OC)c(OC)c2)C(=O)CCl)c2ccccc2)cc1 (centres undefined) | 105% (active)
75 | O=C(Cc1ncc(C(F)(F)F)cc1Cl)Nc1cccc(Br)c1 | 3.22% (inactive)
76 | CCCC[C@@H]1CN=C(N)N1CCCC | 6.54% (inactive)
77 | Cc1ccc(-c2ccc(=O)n(Cc3ccc(F)cc3Cl)n2)cc1 | 2.87% (inactive)
78 | O=C(O)c1cc([N+](=O)[O-])c(Nc2cccc3ccccc23)c([N+](=O)[O-])c1 | 5.86% (inactive)
79 | Cc1ccccc1-c1nc(NC(C)C)nc2cc(-c3ccccc3)sc12 | 7.19% (inactive)
80 | Cc1onc(NC(=O)c2ccc([N+](=O)[O-])o2)c1Br | 14.7% (inactive)
81 | Cc1cc(Br)cn2c(Cc3ccccc3C(F)(F)F)c(C3CCCCC3)nc12 | 5.05% (inactive)
82 | CCN1CCC(O)(/C=C/c2ccc(C)cc2)C(C(=O)/C=C/c2ccc(C)cc2)C1 (centres undefined) | 97.7% (active)
83 | CCC(=O)N1CCC(C)(C(=O)Nc2cc(OC)c(OC)c(OC)c2)C1 (centres undefined) | -5.88% (inactive)
84 | O=[N+]([O-])/C(N=Nc1ccccc1)=N\Nc1ccccc1 | -2.71% (inactive)
85 | CCN(CC)CCN(C(=O)c1ccc2c(c1)CCCC2)c1nc2c(OC)cccc2s1 | -7.74% (inactive)
86 | CC(=O)Nc1ccc(CNc2nc(NCCN(C)C)nc3cc(-c4ccccc4)sc23)cc1 | 97.3% (active)
87 | OCCCNc1nccc(-c2cc(Nc3cccc(Cl)c3)ncn2)n1 | 97.8% (active)
88 | Cc1ccc(NC(=S)N(CCCN2CCCC2)Cc2cccn2Cc2ccc(Cl)cc2)cc1 | 83.4% (active)
89 | CSc1nnnn1-c1c(C)cc(C)cc1C | 7.96% (inactive)

— PubChem BioAssay AID588405 (Sanford-Burnham Center for Chemical Genomics, 2011)
